Source: ChEMBL document CHEMBL3988442, “University of Dundee, Small-Polar-MMV Screening Library” (2021)
About 1,200 (3.2%) of roughly 38,000 compounds showed an effect of 50% or more. The median lay at about -58%. The entries come from a sample that favours strong results as a whole.

System: Plasmodium falciparum
Assay: Calibr Malaria Delayed Death Assay SOP
Format: functional, organism-based
Design: scale not given: in the data most compounds retested in dose-response had high values
Conditions: concentration 4.99e-06 (unit not given; other assays of the set use mol/L)

Row | SMILES | Percent Effect [%]
1 | CCC(C)N(Cc1ccncc1)Cc1ccc(-n2cccn2)cc1 (stereo not drawn) | -4.562
2 | O=C(c1cccnc1)N1CC(S(=O)(=O)c2ccc(Cl)cc2)C1 | -41.36
3 | Cn1nc(CO)c2c1CCN(c1ncnc3c1CCNC3)C2 | -81.19
4 | COCCN1CCC(CNC(=O)CCc2cc(F)ccc2F)C1 (stereo not drawn) | -6.086
5 | CN1CCC2(CC1)CN(Cc1ccc(C3CCCCO3)o1)CCCN2C (stereo not drawn) | 80.31
6 | O=C(CCc1ccsc1)NCC1CCN(Cc2cccs2)CC1 | 58
7 | O=C1CC2(CCSC2)C(=O)N1Cc1coc(-c2ccccc2)n1 (stereo not drawn) | -69.36
8 | Cc1cccc(CN2CC[C@@H]3[C@@H](CO[C@H]3CNc3ncccn3)C2)n1.O=C(O)C(F)(F)F.O=C(O)C(F)(F)F.O=C(O)C(F)(F)F | -54.04
9 | Cc1cccc(Nc2nccnc2C2CCCN(CC(=O)N(C)C)C2)n1 (stereo not drawn) | -114.3
10 | c1coc(CN2CCO[C@@]3(CCC[C@@H]3COCc3nccs3)C2)c1 | 10.79
11 | CC(C(N)=O)N(C)Cc1ccccc1C(F)(F)F (stereo not drawn) | -7.943
12 | CC/C=C(/C)C(=O)NCCc1csc(N2CCCC2)n1 | 23.92
13 | O=C(NCc1ccco1)[C@@H]1CC[C@@H]2[C@@H](CCN2Cc2ccc(F)cc2)O1.O=C(O)C(F)(F)F | 66.38
14 | COCCCNC(=O)c1ccn(-c2ccc3ccccn23)n1 | -7.182
15 | CNS(=O)(=O)c1cccc(C(C)NCc2ccsc2)c1 (stereo not drawn) | 66.25
16 | CCc1nc2n(n1)CC(NCc1cc(OC)c3c(c1)OCCO3)CC2 (stereo not drawn) | -60.23
17 | COc1cccc(CN2CCCC2c2cccc(F)c2)c1OC (stereo not drawn) | 53.66
18 | Cc1nc[nH]c1-c1nccn1CCN1CCCOC1=O | -113
19 | COCC(=O)N1Cc2ccnn2CC(COCCN(C)C)C1.O=C(O)C(F)(F)F.O=C(O)C(F)(F)F (stereo not drawn) | -13.35
20 | OC1CCN(Cc2ccc(CNc3ncc(Cl)cc3F)cc2)CC1 | 26.38
21 | Cl.NC(Cc1nc(-c2ccccc2)no1)c1ccccc1 (stereo not drawn) | -266.4
22 | O=C(NC1CC1)C1CCN(c2cccc(C(F)(F)F)n2)CC1 | 78.5
23 | Cc1ccc([C@H]2CN(C(=O)C3CCC3)C[C@@H]2N)o1 | -3.638
24 | CCc1cnc(C)nc1NCCN1CCCCCC1 | 42.39
25 | NC(=O)C1CCN(c2ccc(C(=O)N3CCc4ccccc43)cn2)C1 (stereo not drawn) | -37.49

Row | SMILES | Percent Effect [%]
26 | O=C(NC1CCCN(CCCc2ccccc2)C1)C1=CCCCC1 (stereo not drawn) | -1.379
27 | CCc1ccc2nc(NCCOCCO)cc(C)c2c1 | -140.8
28 | CC1c2ncc(Cn3cccn3)n2CCN1S(C)(=O)=O.O=C(O)C(F)(F)F (stereo not drawn) | -110.2
29 | COCCNC(=O)C[C@@H]1COC[C@H]2CN(C(=O)C3CCOCC3)C[C@@H]12 | -84.55
30 | Cc1cc(=O)n2nc(Oc3ccc(C#N)cc3Cl)sc2n1 | 19.91
31 | CO[C@@H]1CCN(Cc2cccc(C)n2)[C@@H]2CN(Cc3ccncc3)C[C@@H]21.O=C(O)C(F)(F)F.O=C(O)C(F)(F)F.O=C(O)C(F)(F)F.O=C(O)C(F)(F)F | 30.62
32 | COc1ccccc1C(C)NC(=O)NCCC(=O)NC1CCCCC1 (stereo not drawn) | -102.7
33 | CC(=O)N1CCc2c(nc(-c3ccccn3)nc2N(C)CC(O)CO)C1 (stereo not drawn) | -23.68
34 | O=C(C1CCOC1)N1CCN(Cc2ccncc2)c2ncccc2C1 (stereo not drawn) | -72.96
35 | Cc1nccn1CCC1CCCCN1C(=O)c1ccc2[nH]nnc2c1 (stereo not drawn) | -19.01
36 | CCc1ccccc1OCCN1CC[C@@]2(O)CCNC[C@H]2C1 | -93.81
37 | O=C(NCc1ccccn1)[C@H]1COC[C@H]2CN(CC3CC3)C[C@H]21.O=C(O)C(F)(F)F.O=C(O)C(F)(F)F | -42.42
38 | CC1CCN(CCNC(=O)c2ccn(-c3ccc(F)cc3)n2)CC1 | 59.32
39 | CC(C)n1nc(CN2CCCC2)c2c1CN(CC1CC1)CC2.O=C(O)C(F)(F)F.O=C(O)C(F)(F)F | 54
40 | CC(C)c1cc(NC(=O)CN2CCCC2Cn2cncn2)on1 (stereo not drawn) | -56.31
41 | Fc1ccccc1C1NCCc2cc3c(cc21)OCCO3 (stereo not drawn) | -25.34
42 | CC(C)OCCCNC(=O)NCc1cccc(-n2ccnc2)c1 | -80.58
43 | Cc1ccc(C(CNCc2nccn2C)N2CCOCC2)s1 (stereo not drawn) | -32.15
44 | CS(=O)(=O)N1CCc2c(cccc2NC(=O)NC2CCCC2)C1 | -76.44
45 | O=C(NC[C@H]1OC[C@@H]2CN(Cc3ccco3)CC[C@@H]21)c1cscn1.O=C(O)C(F)(F)F | -201.4
46 | Cc1cnc(N2CCN(C)CC2)nc1-c1ccnn1C | -103.6
47 | COc1ccncc1NCc1ccsc1 | -36.48
48 | CNS(=O)(=O)c1cccc(C(C)NCc2ccccc2)c1 (stereo not drawn) | 57.8
49 | O=C(c1cc(Cl)c2c(c1)OCO2)N1CCN(c2cnccn2)CC1 | -89.48
50 | Cc1cnccc1-c1cc(NCCO)nc2[nH]ccc12 | -75.39

Row | SMILES | Percent Effect [%]
51 | Cc1cc(C)n(C2CN(CC(=O)NC3CCS(=O)(=O)C3)C2)n1 (stereo not drawn) | -92.21
52 | CC(=O)N1CCC2(CCN(C(=O)c3ccc(F)c(C(F)(F)F)c3)CC2)C1 | -64.74
53 | N#Cc1cccc(CNCCC(=O)N2CCc3sccc3C2)c1 | 18.53
54 | NC(=O)N1C[C@H](NC(=O)c2cscn2)[C@@H]2OCCC[C@@H]21 | -29.66
55 | NC(=O)NCC1CCCCN1C(=O)c1cc(F)cc(F)c1 (stereo not drawn) | -156.9
56 | Cc1cc2cc(CNC3CCN(CC(=O)N(C)C)CC3)oc2cc1C | -160
57 | COc1ccc(COCC(O)CNC(=O)c2cc(C)oc2C)cc1 (stereo not drawn) | -54.86
58 | CCN1CCn2c(C)cnc2C12CCN(C(=O)Cc1ccccc1)CC2.O=C(O)C(F)(F)F.O=C(O)C(F)(F)F | -58.2
59 | Cc1ccc(CNC(C)(C)c2noc(C(C)(C)C)n2)o1 | -93.54
60 | O=C(NCCOc1ccc(Cl)cn1)NCCc1ccccn1 | -11.42
61 | CN1CCO[C@@H]2CN(S(=O)(=O)c3cccnc3)C[C@@H]2C1.O=C(O)C(F)(F)F.O=C(O)C(F)(F)F | -85.76
62 | COCCOCC(=O)Nc1ccnn1-c1ccc(Cl)cc1 | -102.7
63 | COCCN(Cc1sccc1C)C(=O)COc1ccccc1O | -70.17
64 | CCN(C)CC(C)Cn1cnc(-c2ccccc2)c1C (stereo not drawn) | -12.51
65 | CCC1COCCN1C(=O)NCc1nccn1CCc1ccccc1 (stereo not drawn) | -72.5
66 | COc1ccc(CNC(C)c2ccccc2Cl)c(OC)c1OC.Cl (stereo not drawn) | 74.88
67 | COc1cccc(CCC(=O)N2CCCCC2Cn2cccn2)c1 (stereo not drawn) | -142.5
68 | Cc1nc(C)n(CC2CCCN2CC(=O)Nc2cccnc2)n1 (stereo not drawn) | -55.47
69 | COCCC1(CNC(=O)Nc2ccnc(C)c2)CCCC1 | 72.21
70 | O=C(O)C(F)(F)F.O=C(O)C(F)(F)F.O=C(O)C(F)(F)F.c1cnc(N2CCC3(CCN(Cc4cccnc4)CC3)CC2)nc1 | -79.89
71 | Nc1nnc(SCc2cc(=O)n3c4c(sc3n2)CCCC4)s1 | -2.534
72 | CC(C)C(=O)N1CCC2(CCN2CC2CC2)C1.O=C(O)C(F)(F)F (stereo not drawn) | -79.93
73 | Cn1cc(N2CCC3(CCCN(Cc4ccoc4)C3)C2=O)cn1 (stereo not drawn) | -100.7
74 | c1cncc(-c2ccc3c(c2)CCC32CCNCC2)c1 | 86.19
75 | NCC1Cc2cc(-c3cncc(C(=O)N4CCOCC4)n3)cc(Cl)c2O1 (stereo not drawn) | -15.5

Row | SMILES | Percent Effect [%]
76 | CCC(CNC(=O)CNC(C)=O)Oc1cccc(F)c1 (stereo not drawn) | 84.82
77 | O=S(=O)(N1CCCC1)N(Cc1ccccc1)CC1CCCO1 (stereo not drawn) | -64.47
78 | C1CC(CO[C@@H]2CC[C@H]3[C@H]2OCCN3CC2CCOCC2)CCO1.O=C(O)C(F)(F)F | -39.09
79 | CS(=O)(=O)NCC1CCCCN1Cc1cccc(C#N)c1 (stereo not drawn) | -99.98
80 | Cc1ccccc1CN1C[C@@H](CN(C)CCO)[C@@H](CO)C1 | 6.489
81 | c1ccc(-c2cc(CN3C[C@@H]4CC[C@H](C3)N(CC3CCC3)C4)on2)cc1 | 88.08
82 | CC/C=C(\C)CN1CCC(CNC(=O)c2ccc(=O)[nH]c2)CC1 | -93.37
83 | c1ccc(Cn2cc(CNc3ncnc4c3CCNCC4)cn2)cc1 | -75.72
84 | O=S(=O)(Cc1c(F)cccc1Cl)NCCCN1CCCCCC1 | 47.99
85 | COCCN1C[C@@H]2[C@@H](OC)CCN(Cc3ccc(C)o3)[C@@H]2C1.O=C(O)C(F)(F)F.O=C(O)C(F)(F)F | 3.217
86 | Cc1nn(C)cc1-c1ccnc(N2CCCN(CC(C)C)CC2)n1 | -23.38
87 | CC(=O)NCCC(=O)NCC1(c2c(F)cccc2F)CCCC1 | -84.52
88 | CC(=O)N1C[C@H](NS(=O)(=O)c2cccc(Cl)c2)[C@@H](C(C)C)C1 | -122
89 | O=C(C[S+]([O-])Cc1cccc(Cl)c1)NC1CCCC1 (stereo not drawn) | -107.7
90 | CNS(=O)(=O)c1cccc(C(C)NCc2cccc(C)c2C)c1 (stereo not drawn) | 68.88
91 | Cc1cc2nc(C(C)C)cc(N3CCN(S(N)(=O)=O)CC3)n2n1 | -79.73
92 | Cc1csc2c(N3CCC(NCCCc4ccncc4)CC3)ncnc12 | 63.19
93 | O=C(NC1CCS(=O)(=O)C1)c1cc(Sc2ncccn2)ccn1 (stereo not drawn) | -115.2
94 | CSCc1cc(C(=O)NC2(C#N)CC2)ccc1F | -114.4
95 | CC(NCCN1CCC(N(C)C)CC1)c1ccc(Cl)s1 (stereo not drawn) | 74.67
96 | CCOc1ncccc1CNS(=O)(=O)c1ccc2c(c1)CCO2 | -29.02
97 | COc1ncccc1CNC(=O)C1=NN(c2ccccc2)C(=O)CN1 | -51.2
98 | CC(C)(C)CNC(=O)c1ccc(C(=O)O)cc1 | -149.2
